A selection: hits, their analogues and other compounds. The true share with any hit is near 32%.
PostGolgi ctrl: growth of the yeast control strain, post-Golgi counter-screen | 98,000 compounds, 5% hits | AID 738 | efflux-deficient yeast background strain, growth absorbance A615, 16 h | inhibition, % at 10 µM
CYP2C19 act: increases human CYP2C19 enzyme activity | recombinant CYP2C19, luciferin-H EGE luminescence; hits give high values; 0 = fully inhibited enzyme, 1 = untreated enzyme | activation factor at 5 µM | 96,000 tested, under 10 active;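 active means activation factor of at least 2 at 5 µM in the primary screen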;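 further: 0 = wells with 2.5 mM tranylcypromine and 1 = vehicle-only wells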
Target sequence (P33261 whole entry, looked up): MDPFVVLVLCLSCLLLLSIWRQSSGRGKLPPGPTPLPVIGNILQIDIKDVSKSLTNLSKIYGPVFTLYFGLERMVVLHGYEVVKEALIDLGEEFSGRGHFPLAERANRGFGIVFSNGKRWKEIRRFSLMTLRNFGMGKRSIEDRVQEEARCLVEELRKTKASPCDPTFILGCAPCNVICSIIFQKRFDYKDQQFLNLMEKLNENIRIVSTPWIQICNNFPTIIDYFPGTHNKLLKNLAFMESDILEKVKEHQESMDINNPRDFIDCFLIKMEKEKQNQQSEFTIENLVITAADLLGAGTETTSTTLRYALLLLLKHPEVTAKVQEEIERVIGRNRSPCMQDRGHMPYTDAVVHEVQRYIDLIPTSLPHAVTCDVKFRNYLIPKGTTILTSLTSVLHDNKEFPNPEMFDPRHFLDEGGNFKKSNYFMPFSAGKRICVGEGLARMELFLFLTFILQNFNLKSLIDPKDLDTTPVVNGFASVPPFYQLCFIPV
CYP2C19 inhib: human CYP2C19 inhibition | P33261 | CYP2C19 Supersomes, luciferin-H EGE luminescence, 30 min | inhibition, % at 5 µM | 96,000 compounds, 21% hits | AID 778;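 active means CYP2C19 inhibition above a set limit at 5 µM in the primary screen, cut at about 50% in these data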;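 further: plate controls were negative control wells for no effect and 2.5 mM tranylcypromine positive control for full effect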
CYP2C9 act: increases human cytochrome P450 2C9 activity; 96,000 compounds, 1.4% hits; recombinant CYP2C9, luciferin-H conversion, luminescence; hits give high values; factor 1 = untreated enzyme, 0 = blocked; P11712; activation factor at 5 µM;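 active means activation factor of 2 or more for CYP2C9 at a 5 µM dose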;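 further: 0 = sulfaphenazole-blocked wells and 1 = vehicle-only wells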
PostGolgi yeast: growth inhibition of a yeast mutant, post-Golgi transport screen | post-Golgi transport phenotypic cell assay | inhibition, % at 10 µM | 98,000 compounds, 0.9% hits | AID 739;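 further: yeast cells grown in 1536-well plates; yeast grown about 18 h at 30C before absorbance read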
CYP2C9 inhib: inhibitors of human CYP2C9. CYP2C9 Supersomes, luciferin-H conversion, luminescence. AID 777. 96,000 compounds, 20% hits. inhibition, % at 5 µM;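 active means blocking of liver enzyme CYP2C9 beyond about 50% at 5 µM, limit read from the data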
The depositor's hits bear a star; . = no result shown. Unless noted, no stated cut-off is given here; in the data, active means inhibition above about 30%; inactive means the rest.

SMILES	PostGolgi ctrl	CYP2C19 act	CYP2C19 inhib	CYP2C9 act	PostGolgi yeast	CYP2C9 inhib
CCN(CC)S(=O)(=O)c1cccc(-c2nnc(SCC(=O)NC3CCCC3)n2N)c1	1	0.8	20	0.9	8	8
COc1ccc(OC)c(S(=O)(=O)NCc2csc(-c3ccccc3)n2)c1	10	0.4	62*	0.6	6	37
O=C(c1ccco1)N1CCN(C(=O)c2cc(-c3ccccc3)nc3ccccc23)CC1	31*	1.1	-8	0.9	-3	14
COc1ccc(OC)c2c(C)cc(NCCN3CCOCC3)nc12	0	0.9	9	1.1	7	-6
CCC(C)(C)n1nnnc1CN1CCN(c2nc3cc(OC)ccc3cc2C#N)CC1	11	0.7	30	0.9	-1	5
CCSc1nnc(NC(=O)c2nn(C(C)C)c(=O)c3ccccc23)s1	30*	0.9	7	0.8	7	16
Cc1c(Cl)cccc1NC(=O)C1NC(=O)CC1c1ccccc1 (centres undefined)	-4	0.2	81*	0.5	-2	46
Cc1cc(C)nc(-n2nc(C)c3c(=O)[nH]c(C(F)(F)F)nc32)n1	-4	0.9	9	1	13	4
CCOC(=O)Nc1cc(OC)c(OC)cc1Cc1nccc2cc(OC)c(OC)cc12	3	0.2	85*	0.4	4	62*
O=C(NCc1cccs1)c1ccccc1F	2	.	.	.	4	.
CCc1nnc(NC(=O)CSc2nnc(COc3ccccc3C)o2)s1	-3	1	-4	0.8	3	16
COc1cc(/C=C2/C(=O)N=C(N)N2C)cc(OC)c1OC	1	0.9	7	0.9	4	5
CN(C)S(=O)(=O)c1ccc(C(=O)N(c2ccccn2)c2ccccn2)cc1	0	1	-3	0.9	2	7
CCn1c(SCC(=O)Nc2nc(C)c(C)s2)nnc1-c1cccnc1	8	0.5	50	1.1	-6	-15
CC(C)NC(=O)c1cc(=O)n(C)c(=O)n1C	-8	0.9	14	0.9	-4	10
CC(=O)Nc1sc(C)c(C)c1C(=O)OC1CCOC1=O (centres undefined)	7	0.4	55*	0.2	-8	77*
O=C(O)c1c[nH]c2cc(C(F)(F)F)ccc2c1=O	15	.	.	.	0	.
CCCCC1CC(CSc2ncn[nH]2)OC1=O (centres undefined)	3	0.2	80*	0.8	-10	22
CCOC(=O)CNc1nc(OCC#N)nc(N2CCOCC2)n1	1	1.1	-11	1.1	5	-9
C=CCN1CC2CC3(COc4cc(C)cc(C)c4)C=CC2(O3)C1=O (centres undefined)	3	0.4	65*	0.5	8	45
NC(=O)C1CCN(C(=O)CN2CCc3ccccc32)CC1	27	0.9	11	1	21	0
Cc1ccc(N=C(NOC(=O)c2ccccc2)c2nonc2N)c(C)c1	29	1.1	-12	0.9	-5	5
O=C(CN1C(=O)C2C3C=CC(C3)C2C1=O)NCCC1=CCCCC1 (centres undefined)	8	0.5	51*	0.9	15	15
Cc1cccc(Nc2ncccc2C(=O)NCc2cccs2)c1C	34*	0.7	34	0.4	-8	57*
CCCCC1CC1C(=O)Nc1ncc2c(n1)CC(C)(C)CC2=O (centres undefined)	3	0.9	14	0.8	5	19
SMILES	PostGolgi ctrl	CYP2C19 act	CYP2C19 inhib	CYP2C9 act	PostGolgi yeast	CYP2C9 inhib
COc1ccccc1NC(=O)CN1C(=O)NC(CC(C)C)C1=O (centres undefined)	48*	1	0	1	4	-2
CCOC(=O)c1ccccc1NC(=O)COc1ccccc1	26	0.8	16	1.3	1	-34
COc1ccc(S(=O)(=O)NCCSC(C)(C)C)cc1Cl	27	0.7	32	2.9*	3	-191
N#CCCn1nnc(-c2ccccc2F)n1	13	1	-1	1.1	-6	-9
O=C(COc1ccc2ccccc2c1Br)Nn1cnnc1	5	0	98*	0.2	-2	85*
O=C1C2C(C(=O)N1c1ccncc1)C1C=CC2C12CC2 (centres undefined)	5	0.1	92*	0.3	-3	75*
COc1ccc(OC)c(S(=O)(=O)N2CCN(c3ccccn3)CC2)c1	27	0.2	83*	0.2	-7	77*
CC(=O)N1N=C(c2ccc(C)cc2)OC1c1ccc(C(C)C)cc1 (centres undefined)	15	0.8	23	0.9	-9	10
CC(C)Oc1ccccc1C1CC(=O)Nc2cc3c(cc21)OCO3 (centres undefined)	31*	0	99*	0.2	2	76*
Cc1noc(C)c1C(=O)N1CCN(Cc2ccc3c(c2)OCO3)CC1	10	1	3	1.1	3	-6
CCOC(=O)C1CCCN(Cc2ccccc2F)C1 (centres undefined)	.	0.3	75*	1.2	.	-18
CC1CCCN(C(=O)CSCC(=O)N=c2sc3ccccc3n2C)C1 (centres undefined)	14	0	99*	0.8	19	21
O=C(/C(=C/c1ccccc1)c1ccccc1)N1CCCCC1	9	0.7	32	0.3	-5	74*
CC(=O)NCc1cc(-c2nn(C)c(=O)c3ccccc23)ccc1C	13	1	-5	0.7	7	27
COc1ccc(S(=O)(=O)NCc2csc(C)n2)cc1	1	0.5	46	1.1	11	-7
CSc1ccc(NC(=O)CC(C)=O)cc1	26	1	-1	1.1	-1	-14
CCOC(=O)Cn1c(=O)c2c(nc(Br)n2Cc2ccc(Cl)cc2)n(C)c1=O	.	0.6	44	0.4	.	56*
Cc1ccccc1NC(=S)NC(NC(=O)COc1ccccc1)C(Cl)(Cl)Cl (centres undefined)	3	0.4	61*	0.3	-2	72*
Cc1cc(NC(=O)CSc2nc(-c3cccs3)cc(C(F)(F)F)n2)no1	1	1.2	-21	1.2	-6	-18
COc1ccccc1NS(=O)(=O)c1ccc(NC(=O)c2nc3nc(C)cc(C(F)F)n3n2)cc1	8	0.7	26	0.4	0	61*
Cc1csc(SCC(=O)c2c(N)n(CC(C)C)c(=O)n(C)c2=O)n1	-4	0.9	14	1	-8	2
CCOC(=O)CSc1nc2ccccc2c(=O)n1CCN1CCOCC1	9	.	.	.	0	.
c1nc(N2CCC3(CC2)OCCO3)c2c3c(sc2n1)CCCC3	12	0.1	85*	0.4	-1	63*
CC1(C)CCCC2=C1CC1C(=O)N(Cc3cccnc3)C(=O)C1C2 (centres undefined)	4	0.7	28	0.7	1	32
CCC(C)N1C(=O)CCC1C(=O)N1CCN(c2ccccc2F)CC1 (centres undefined)	3	1	-2	1	5	-3
CCCCN(C)C(=O)CSc1nc(NCc2ccc(OC)cc2)c2ccccc2n1	2	0.5	54*	0.6	6	44

Compound activity: PubChem, several laboratories
